# Measured values as given in PubChem BioAssay AID1379 (National Center for Advancing Translational Sciences (NCATS), 2008).
# Out of some 200,000 compounds screened, about 560 (0.28%) were called active. Where a call stands in place of a potency, no number is given. Calls come from the whole dose curve; as a rule, active = well fitted inhibition curve with a large enough effect; inconclusive = small, poorly fitted or top-dose-only effect; inactive = flat fitted curve, though single readings scatter. Many of the other results were omitted from the sample, so actives are more common in it than they were.
# Molecular target: Luciferin 4-monooxygenase (Photuris pensylvanica) (UniProt Q27757)
# Assay: Counterscreen for Luciferase (Kinase-Glo TM) Inhibition; note: nearly all actives have a fitted effect of over 60% in size
# Details: ATP luminescence, 8 min; series mostly up to 38.3 µM
# Protocol: NCGC Assay Overview: NIH Molecular Libraries Screening Centers Network [MLSCN] NIH Chemical Genomics Center [NCGC] MLSCN Grant: None Luciferase (Kinase-Glo, Promega Corporation) was assayed for its ability to generate light using ATP and luciferin as substrates. The ATP concentration in the assay (10 uM) was within the linear range of enzyme activity for the assay conditions used.
# NCGC Assay Protocol Summary: Four uL of substrate mix (final concentration, 50 mM imidazole pH 7.2, 50 mM KCl, 7 mM MgCl2, 10 uM ATP, 0.01% Tween 20, 0.05% BSA) was dispensed into white 1536 well plates. Twenty-three nL of compound was delivered by a pin tool and 2 uL of luciferase detection mix (Kinase-Glo, Promega)) was added. Following 8-minute incubation at ambient temperature, luminescence was measured by a ViewLux (Perkin Elmer) at 5 seconds exposure/plate.
# Potency is the fitted concentration of half-maximal effect.
SMILES,"activity change, negative = inhibition",Potency
Cc1cc2oc(=O)cc(-c3ccccc3)c2c(C)c1-c1ccc(OC(F)(F)F)cc1,inactive,
c1ccc(-c2noc(-c3cccs3)n2)nc1,,12.6 µM (active)
CC(Nc1oc(-c2ccccc2)nc1-c1ccccc1)c1ccccc1 (centres undefined),inactive,
C=CCC1CCC(=O)N2CCCC12 (centres undefined),1.99% [at 39.9 µM] (inactive),
COC(=O)CCCC1=CC2=CC(=O)C(C)(OC(=O)c3cccs3)C(=O)C2=CN1CC1CC1 (centres undefined),-3.89% [at 7.66 µM] (inactive),
CCn1c(/C=N/NC(=O)c2ccc(OC)cc2)nc2ccccc21,inactive,
COC(=O)CC1c2ccccc2C(Cc2ccc(OC)cc2)=C(C)N1C(=O)OC (centres undefined),-5.96% [at 7.66 µM] (inactive),
CCc1ccc(-c2cc(C(=O)NCc3ccco3)c3ccccc3n2)s1,inactive,
COc1ccccc1C(=O)Nc1ccc(NC(=O)c2ccco2)c(C)c1,,10 µM (active)
COc1ccc(-c2nc3c(c4c2C[C@H](c2ccccc2)OC4)CN(C(=O)c2ccco2)CC3)c(C)c1,-7.1% [at 7.66 µM] (inactive),
Cc1ccc(S(=O)(=O)N2CCC(=O)N([C@H](COCc3ccccc3)Cc3ccccc3)CC2)cc1,inactive,
CC(C)C1=CC2=CC[C@H]3[C@](C)(C(=O)O)CCC[C@]3(C)C2CC1 (some centres undefined),inactive,
COc1ccc(-c2noc(-c3ccc(C)cc3)n2)cc1,inactive,
Cc1ccc(-c2nc3ccccc3[nH]2)cc1NC(=O)c1sc2ccccc2c1Cl,inactive,
COC/C=C/C1=CC2=CC(=O)C(C)(OC(=O)CCC(=O)OC)C(=O)C2=CO1 (centres undefined),inactive,
COC(=O)c1ccc(NCC(=O)N2CCCCCC2)cc1,inactive,
CCOc1cc(NC(=O)c2ccccn2)c(OCC)cc1NC(=O)c1ccc(OC)cc1,inactive,
Cn1c(=O)n(C)c2cc(C(=O)Nc3ccc4c(c3)OCO4)ccc21,inactive,
CCCCCCCC1=Cc2ccc(F)cc2C(C(C(=O)OC)C(=O)OC)N1C(=O)OC (centres undefined),inactive,
OC[C@H]1O[C@@H](n2cnc3c(N[C@H]4CC5CCC4C5)ncnc32)[C@H](O)[C@@H]1O (some centres undefined),inactive,
Cc1ccsc1/C=C1\SC(N2CCOCC2)=NC1=O,,12.6 µM (active)
O=C1OCCN1C(=O)[C@H]1[C@H](c2ccccc2)C(c2ccc(F)cc2)=NN1c1ccccc1,inactive,
C=C(C)C(=O)c1ccc(F)cc1,inactive,
CCc1cccc(OC2OC(CO)C(O)C(O)C2NC(C)=O)c1 (centres undefined),inactive,

SMILES,"activity change, negative = inhibition",Potency
CCCCC/C=C\C/C=C\CCCCCCCCCC(N)=O,inactive,
O=C1CCC[C@@H]2CC(N3CCCCC3)C[C@@H]3CCN1[C@H]23 (some centres undefined),inactive,
COC(=O)C1=C(C(=O)OC)[C@@H]2N(C)c3ccccc3[C@@]23C[C@@H](C(=O)OC)N(C(=O)c2ccco2)C3=N1,-2.48% [at 7.66 µM] (inactive),
O=C1OCCN1C(=O)[C@H]1[C@H](c2ccc(Cl)cc2)C(c2cccc(Cl)c2)=NN1c1ccc(Br)cc1,inactive,
Brc1ccc(C2=NCCC(c3ccccc3)O2)cc1 (centres undefined),inactive,
O=C1/C(=C/c2cccs2)CCc2ccccc21,,11.2 µM (active)
COc1ccccc1N=Cc1c(O)c2ccccc2oc1=O,,14.1 µM (active)
COc1ccc(CCn2c(-c3ccco3)nc3nc4ccccc4nc32)cc1OC,inactive,
COc1cccc([C@@H]2Oc3ccc(Br)cc3C(=O)[C@H]2OC(=O)NCCc2ccc(OC)c(OC)c2)c1,inactive,
CC1(C)O[C@@H]2C[C@@H]3[C@H]4C[C@@H](F)C5=CC(=O)C=C[C@]5(C)[C@@]4(F)[C@@H](O)C[C@]3(C)[C@]2(C(=O)CO)O1,inactive,
CN(c1ccc2nc3ccccc3c(=O)n2n1)C1CCCCC1,,6.31 µM (active)
Cc1cccc(N=C2NN=C(c3c[nH]c4ccccc34)CS2)c1,inactive,
COc1cccc(OC)c1C(=O)Nc1ccc(N2CCCCC2)cc1,inactive,
CC(=NCc1ccco1)C1=C(O)c2ccccc2C1=O,inactive,
COc1ccc(C2=Nc3cc(C)ccc3OC2)cc1,,8.91 µM (active)
COc1ccc(-c2nc(-c3ccccc3)oc2Nc2ccc3ccccc3c2)cc1,inactive,
O=C(OCc1ccc([N+](=O)[O-])cc1)c1ccccn1,inactive,
COc1ccc(-c2nc3c(c4c2C[C@H](c2ccccc2)OC4)CN(C(=O)c2cccnc2)CC3)c(C)c1,-3.92% [at 7.66 µM] (inactive),
Cc1ccccc1-c1ccc(C(=O)O)s1,3.14% [at 39.9 µM] (inactive),
Cc1cc(C(=O)N/N=C/c2ccc(N3CCOCC3)cc2)c(C)o1,,11.2 µM (active)
C=CCN1C=C2C(=O)C(C)(OC(=O)CCc3ccccc3)C(=O)C=C2C=C1c1ccc(C#N)cc1 (centres undefined),-4.17% [at 7.66 µM] (inactive),
CCCCC/C=C\C/C=C\CCCCCCCCCC(=O)NCC(=O)O,inactive,
COc1ccc(-c2c(C)cc3oc(=O)cc(-c4ccccc4)c3c2C)cc1F,inactive,
C[C@H]1Cc2c(-c3ccccc3)nc3c(c2CO1)CN(C(=O)C1CC1)CC3,-7.42% [at 7.66 µM] (inactive),

SMILES,"activity change, negative = inhibition",Potency
C=C1c2cccc(OC)c2O[C@H](C(=O)OCC)[C@@H]1CCCCCC,inactive,
COc1cc(/C=N/NC(=O)c2ccccc2)ccc1OS(=O)(=O)c1ccccc1,inactive,
CCCCC/C=C\C/C=C\C/C=C\CCCCCCC(N)=O,inactive,
CCCCC[C@H](O)/C=C/[C@@H]1[C@@H](CC(=O)CCC(=O)O)[C@@H](O)C[C@H]1O,inactive,
COc1ccc(Br)cc1C(=O)NC(=S)Nc1cc(-c2nc3ccccc3[nH]2)ccc1C,inactive,
CC(=C/c1ccccc1)/C=N/NC(=O)c1cc(C)oc1C,inactive,
COc1ccc(C(=O)Nc2ccccc2C(=O)N/N=C/c2ccccc2OC)cc1,,6.31 µM (active)
CC[C@H](C)[C@@H](NC(=O)O[C@@H]1C(=O)c2cc(OC)ccc2O[C@H]1c1cccc(OC)c1)C(=O)OC,inactive,
O=C(Cc1cccs1)Nc1nnc(C2CC2)s1,inactive,
CCOC(=O)C1C/C(=C\C(C)=O)c2cccc(C(F)(F)F)c2O1 (centres undefined),inactive,
Cc1nonc1C(=O)N/N=C/c1ccc(O)cc1,,5.01 µM (active)
CC(=O)/C(C)=N/O,inactive,
COC(=O)C1(C(C)=O)CC2=CC[C@H]3C(=O)N(c4ccccc4)C(=O)[C@H]3[C@@H]2Cc2ccccc2[C@@H]1C[N+](=O)[O-] (some centres undefined),inactive,
N/C(=N\OC(=O)Cc1ccc([N+](=O)[O-])cc1)c1ccccn1,inactive,
Cc1nn2c3ccccc3nc2n(C)c1=O,inactive,
COc1ccc2nc(Nc3nc4cc5c(cc4s3)OCCO5)sc2c1,inactive,
COc1cccc(/C=N/Nc2cc(C)nc(-c3ccccc3O)n2)c1O,inactive,
Cc1cc2oc(=O)cc(-c3ccccc3)c2c(C)c1/C=C/c1ccc(F)cc1,inactive,
Cc1ccc(CC2(O)CCN(CCOc3ccc(O)cc3)CC2)cc1,inactive,
C#CCCOC(=O)N1C2=NC(C(=O)OC)=C(C(=O)OC)[C@@H]3N(C)c4ccc(OC)cc4[C@]23C[C@H]1C(=O)OC,-8.5% [at 7.66 µM] (inactive),
COc1ccc(-c2csc(Nc3ccccn3)n2)cc1,inactive,
O=C(Nc1nnc(C2CC2)s1)c1ccccn1,,10 µM (active)
Nc1ncc(-c2cc3ccccc3oc2=O)s1,,11.2 µM (active)
Cc1csc(-c2coc3cc(O[C@@H]4O[C@H](CO)[C@@H](O)[C@@H](O)[C@H]4O)ccc3c2=O)n1,,3.55 µM (active)

SMILES,"activity change, negative = inhibition",Potency
Cn1cccc1-c1nc2ccccc2n1C,inactive,
COc1cc(OC)c2c(c1)OC(=O)CC2c1cc(OC)c(OC)c(OC)c1 (centres undefined),inactive,
CCOC(=O)C1=NO[C@@]2(C=C(Br)C(=O)[C@H]3O[C@H]32)C1,inactive,
COc1cc(SC)ccc1C(=O)Nc1nc(C)cs1,,11.2 µM (active)
COc1cc(SC)ccc1C(=O)Nc1cc(C)ccn1,inactive,
COc1cc(NC(=O)c2ccc3c(c2)OCO3)ccc1NC(=O)c1cccs1,inactive,
C[C@@]12CCC(=O)C=C1CC[C@H]1C2[C@@H](O)C[C@]2(C)[C@@H]1CC[C@@]2(O)C(=O)COC(=O)C1CCCC1 (some centres undefined),-5.73% [at 7.66 µM] (inactive),
CC(=O)[C@H](C(c1ccccc1)N1CCOCC1)N1CCOCC1 (some centres undefined),-6.68% [at 7.66 µM] (inactive),
OC[C@H]1O[C@@H](n2cnc3c(NC4CCCC4)ncnc32)[C@H](O)[C@H]1O,inactive,
C=CCSc1nc2ccccc2[nH]1,inactive,
COCOc1cc(OC)ccc1C(=O)/C=C/c1ccc([N+](=O)[O-])cc1,inactive,
COc1cccc(/C=N/NC(=O)c2[nH]nc3c2CCc2ccccc2-3)c1O,inactive,
COC(=O)C1=C(C(=O)OC)[C@@H]2N(C)c3ccccc3[C@@]23C[C@@H](C(=O)OC)N(C(C)=O)C3=N1,0.685% [at 7.66 µM] (inactive),
COC1(C2=NCCN2)COc2ccccc2O1 (centres undefined),inactive,
C=CCOC(=O)NC(c1ccc(F)c(F)c1)C(C(=O)COC)C(=O)OC (centres undefined),inactive,
CCOC(=O)C1=C(C(=O)OCC)C(C(=O)OCC)N(S(=O)(=O)C(F)(F)F)c2ccccc21 (centres undefined),inactive,
COC(=O)CCCC1=CC2=CC(=O)C(C)(OC(=O)c3cccs3)C(=O)C2=CN1c1cccc(C#N)c1 (centres undefined),0.0108% [at 7.66 µM] (inactive),
COc1ccccc1CNC(=O)c1ccc(SC)cc1OC,inactive,
COc1cc(OC)c2c(-c3cccc(-c4cccc(N)c4)c3)cc(=O)oc2c1,inactive,
Cc1ccc(-c2cn3cc(C)ccc3n2)cc1,,11.2 µM (active)
COc1ccc(C(=O)NC(=S)Nc2ccc(N3CCCC3)cc2)cc1OC,inactive,
CCOC(=O)C1=C(C)c2ccccc2OC1C(=O)OCC (centres undefined),inactive,
